Experimental data taken from article PMC5540273 (PLoS ONE, 2017).

Tests used:
Settings in all cases: concentration: 1 μM,replicates: in singlicate; n = 1
AAK1 = test system: AAK1
ABL1-nonphosphorylated = test system: ABL1-nonphosphorylated
ABL1-phosphorylated = test system: ABL1-phosphorylated
ABL2 = test system: ABL2
ACVR1B = test system: ACVR1B
ACVR1 = test system: ACVR1
ACVR2A = test system: ACVR2A
ACVR2B = test system: ACVR2B
ACVRL1 = test system: ACVRL1
ADCK3 = test system: T1, ADCK3
T1 construct: gene CABC1
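Further: KINOMEscan kinase panel screen.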

Row | SMILES | %Inh (AAK1) [%] | %Inh (ABL1-nonphosphorylated) [%] | %Inh (ABL1-phosphorylated) [%] | %Inh (ABL2) [%] | %Inh (ACVR1B) [%] | %Inh (ACVR1) [%] | %Inh (ACVR2A) [%] | %Inh (ACVR2B) [%] | %Inh (ACVRL1) [%] | %Inh (ADCK3) [%]
1 | COc1cccc(CNC(=O)NC2CCN(c3ccnc(Nc4cc(OC)c(OC)c(OC)c4)n3)C2)c1 (stereo not shown) [GSK1379765] | 54 | 0 | 0 | 20 | 0 | 0 | 0 | 14 | 0 | 24
2 | C[C@@H]1CNc2c(sc3ccc4nc(-c5ccncc5)ccc4c23)C(=O)N1 | 49 | 38 | 11 | 0 | 0 | 0 | 1 | 30 | 10 | 0
3 | Cc1cccc(-c2nc(Nc3ccncc3)c3sccc3n2)n1 [GW869641] | 25 | 0 | 16 | 0 | 96.5 | 0 | 42 | 41 | 14 | 0
4 | C[C@@H](Oc1cc(-n2cnc3ccc(-c4ccncc4)cc32)sc1C(N)=O)c1ccccc1Cl [GSK483724] | 60 | 0 | 0 | 21 | 0 | 32 | 0 | 0 | 0 | 52
5 | C[C@@H](Oc1cc(-n2cnc3cc(-c4ccncc4)ccc32)sc1C(N)=O)c1ccccc1Cl [GSK479719] | 61 | 0 | 25 | 22 | 0 | 10 | 0 | 0 | 0 | 12
6 | OCCn1cc(-c2cnc3nnn(Cc4ccc5ncccc5c4)c3n2)cn1 | 0 | 32 | 0 | 0 | 51 | 0 | 0 | 0 | 0 | 0
7 | O=C1NCCc2[nH]c(-c3ccncc3)cc21 | 77 | 31 | 0 | 0 | 40 | 14 | 40 | 70 | 19 | 33
8 | Cn1ccc2ncnc(Oc3ccc(NC(=O)Nc4cccc(C(F)(F)F)c4)c(Cl)c3)c21 | 0 | 88 | 19 | 21 | 1 | 0 | 0 | 47 | 0 | 5
9 | CC(C(=O)NC1CCN(c2ccnc(Nc3ccc(F)cc3)n2)C1)c1ccc(Cl)cc1 (stereo not shown) [GSK1379713] | 14 | 0 | 0 | 9 | 0 | 0 | 0 | 0 | 0 | 0
10 | COc1cc2c(Nc3ccc(NC(=O)c4ccccc4)cc3)ncnc2cc1OCCCN1CCOCC1 [GSK301329] | 0 | 16 | 0 | 20 | 0 | 0 | 0 | 0 | 0 | 10
11 | CN(c1cccc(CNc2nc(Nc3ccc4c(c3)CC(=O)N4)ncc2C(F)(F)F)c1)S(C)(=O)=O | 51 | 46 | 3 | 16 | 0 | 0 | 0 | 0 | 0 | 0
12 | O=c1[nH]cc(-c2ccc(O)cc2)c2sc(-c3ccncc3)cc12 [GSK1033723] | 26 | 0 | 0 | 0 | 0 | 0 | 0 | 0 | 0 | 34
13 | NC(=O)c1ccc(-c2cc3ncnc(SCC(=O)O)c3s2)cc1 | 4 | 57 | 20 | 0 | 0 | 0 | 8 | 17 | 0 | 25
14 | CC(=O)Nc1nc2cnc(Nc3cc(NC(=O)c4cccc(CC(C)(C)C#N)c4)ccc3C)nc2s1 | 23 | 99.7 | 50 | 61 | 0 | 0 | 11 | 0 | 0 | 3
15 | Cn1ccc2ncnc(Oc3ccc(NC(=O)Nc4cc(C(C)(C)C)on4)c(Cl)c3)c21 | 18 | 94.8 | 51 | 46 | 15 | 0 | 12 | 12 | 0 | 0
16 | CCCC(=O)Nc1n[nH]c2ncccc12 [SB-601436] | 0 | 24 | 0 | 0 | 0 | 5 | 0 | 0 | 0 | 0

Row | SMILES | %Inh (AAK1) [%] | %Inh (ABL1-nonphosphorylated) [%] | %Inh (ABL1-phosphorylated) [%] | %Inh (ABL2) [%] | %Inh (ACVR1B) [%] | %Inh (ACVR1) [%] | %Inh (ACVR2A) [%] | %Inh (ACVR2B) [%] | %Inh (ACVRL1) [%] | %Inh (ADCK3) [%]
17 | CC(C)c1nc(-c2cccc(NS(=O)(=O)c3ccccc3)c2)c(-c2ccnc(Nc3ccc4c(c3)CN(C)CC4)n2)s1 [GSK1649598] | 25 | 99.8 | 97.3 | 98.7 | 93.5 | 99 | 24 | 94.5 | 80 | 100
18 | CN1CCN(CCNc2nc3cc(Oc4ccc(NC(=O)Nc5cc(C(F)(F)F)ccc5F)cc4)ccc3[nH]2)CC1.Cl.Cl [GW768504] | 0 | 51 | 23 | 0 | 0 | 0 | 0 | 0 | 0 | 0
19 | N#Cc1cccc(C(=O)NC2CCN(c3ccnc(Nc4ccc(F)cc4)n3)C2)c1 (stereo not shown) [GSK1379708] | 0 | 0 | 0 | 4 | 0 | 31 | 0 | 0 | 0 | 0
20 | COc1cc2nccc(Nc3ccc(Oc4ccccc4)cc3)c2cc1OC.Cl [GI261656] | 6 | 89 | 14 | 16 | 0 | 0 | 0 | 0 | 0 | 5
21 | NC(=O)Nc1sc(-c2ccc(F)cc2)cc1C(N)=O [GW789449] | 60 | 49 | 0 | 3 | 5 | 0 | 31 | 28 | 0 | 5
22 | COc1cc(Nc2nccc(N3CCC(NC(=O)c4cccc(C#N)c4)C3)n2)cc(OC)c1OC (stereo not shown) [GSK1379751] | 75 | 0 | 0 | 3 | 0 | 98.8 | 0 | 0 | 0 | 4
23 | CSc1nccc(-c2c(-c3ccc(F)cc3)ncn2CCCN2CCOCC2)n1.Cl [SB-217146] | 0 | 35 | 31 | 0 | 0 | 0 | 0 | 0 | 0 | 0
24 | O=C(Nc1ccc(Oc2ccc3nc(NC(=O)C4CC4)cn3n2)c(F)c1)c1cccn(-c2ccccc2)c1=O | 0 | 99.9 | 88 | 62 | 0 | 19 | 28 | 31 | 1 | 16
25 | Cc1ccc2c(-c3ccnc(Nc4ccc(C(F)(F)F)cc4)n3)cnn2n1 [GW819776] | 12 | 36 | 28 | 1 | 11 | 0 | 0 | 0 | 0 | 5
26 | O=C(Nc1n[nH]c2cc(-c3ccco3)ccc12)C1CC1 [SB-737447] | 100 | 37 | 28 | 0 | 5 | 0 | 9 | 0 | 0 | 8
27 | O=C(NCC1CC1)c1ccc(-c2cc(C(=O)NC3CC3)ccc2F)cc1 [GW810445] | 0 | 0 | 10 | 3 | 0 | 0 | 0 | 6 | 0 | 0
28 | O=C(NOCC1CC1)c1cc(Br)c(F)c(F)c1Nc1ccc(I)cc1Cl | 0 | 52 | 0 | 0 | 0 | 0 | 2 | 0 | 0 | 7
29 | CN(c1ccccc1CNc1nc(Nc2ccc3c(c2)CC(=O)N3)ncc1C(F)(F)F)S(C)(=O)=O | 10 | 25 | 7 | 5 | 28 | 0 | 0 | 0 | 0 | 0
30 | COC(=O)Nc1nc2cc(Oc3ccc(NC(=O)Nc4cc(C(F)(F)F)ccc4Cl)cc3)ccc2[nH]1.Cl [GW697465] | 0 | 97 | 32 | 89 | 0 | 0 | 0 | 0 | 0 | 82
31 | CCNCC(Cc1ccccc1)NC(=O)c1cc(Br)c(-c2ccnc3[nH]ccc23)s1.Cl.Cl (stereo not shown) [GSK1383280] | 39 | 15 | 14 | 19 | 0 | 0 | 0 | 2 | 0 | 12
